Data as given in PubChem BioAssay (NCI).
Compounds without any hit were thinned out: in the full panel of roughly 83,000, 20% have a hit.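 Growth was measured after 48 h exposure to one concentration of compound in 96-well plates. Values under 10 count as active.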 Values without a mark were called inactive. Calls of active or inactive are those of the source.

Test system: SK-MEL-5 melanoma
Test: NCI-60 one-dose screen, 48 h (100 = growth as untreated, 0 = no growth, -100 = all killed)
Conditions: 10 µM unless noted
Procedure: Growth inhibition of the SK-MEL-5 human tumor cell line is measured as a screen for anti-cancer activity. Cells are grown in 96 well plates and exposed to the test compound for 48 hours. Compounds are tested at a single concentration, which is 10^-5 M for most compounds. The reported endpoint is percent growth (GI% or GIPRCNT), where numbers from 0 - 100% represent growth inhibition, and numbers from -100% - 0 represent cell death. For example, a value of 40 represents 60% growth inhibition. A value of 0 means no net growth occurred over the course of the experiment. A value of -40 indicates 40% of cells at the beginning of the experiment died by the end of the experiment. A value of -100 means all cells are dead at the end of the experiment.
NCI-60 Human Tumor Cell Lines Screen was performed using the standard one-dose NCI protocol, which is described in more detail at https://dtp.cancer.gov/discovery_development/nci-60/default.htm.
Compounds with GIPRCNT values below 10 were considered active. Activity score was based on GIPRCNT using the following formula: […]
Score is 0 for GIPRCNT values of 100 or above, 50 for GIPRCNT values of 0, and 100 for GIPRCNT values of -100.

| Structure (SMILES) | growth |
| --- | --- |
| c1ccc(-c2ccc(-c3nc4ccccc4[nH]3)cc2)cc1 | 100% |
| CCOC(=O)c1cc2c(n1Cc1ccccc1OC)-c1oncc1CCC2 | 6.57% (active) |
| Cc1ccc(C(=O)c2oc3ccc4c(C)cc(=O)oc4c3c2C)cc1 | -56.6% (active) |
| O=C(N/N=C/c1ccccc1Cl)C(=O)Nc1cccc(C(F)(F)F)c1 | 96.6% |
| N#Cc1c(N)nc2c(c1N)C(c1ccc(F)cc1)c1ccc(N)cc1O2 (stereo not given) | 96.1% |
| Cc1c(-c2noc(-c3ccc([N+](=O)[O-])cc3)n2)no[n+]1[O-] | 92.1% |
| Oc1[nH]c2ccccc2c1N=Nc1nnc2n1N=C(c1ccccc1)CS2 | 95.6% |
| COc1ccc(-c2cc(=O)c3c(OC)c4ccoc4c(/C=C/C=O)c3o2)cc1 | 32.1% |
| OC(c1ccccc1)c1nnc(SCc2ccccc2)n1Cc1ccccc1 (stereo not given) | 96.7% |
| COc1cc2nc(-c3cccc4cccnc34)nc(NC3CCN(Cc4ccccc4)CC3)c2cc1OC | -96.8% (active) |
| O=C(NC1CCN(Cc2ccccc2)CC1)c1cc(C(=O)NC2CCN(Cc3ccccc3)CC2)cc(C(=O)NC2CCN(Cc3ccccc3)CC2)c1 | 85.2% |
| O=C(/C=C/c1ccc(Cl)cc1)c1ccc(Nc2nc(NCCO)nc(Nc3ccc(Cl)cc3)n2)cc1 | 81.5% |
| Brc1ccc(Oc2ccc(Nc3ncnc4onc(-c5ccccc5)c34)cc2)cc1 | 92.6% |
| CC1=CCC(OC(=O)C(C)(C)CCC(O)(C(=O)OC2(C(C)C)CCC3(C)OC3C2)C(C)C)(C(C)C)CC1 (stereo not given) | -97.2% (active) |
| O=C(/C=C/c1ccc(C(F)(F)F)cc1)c1ccc(Nc2nc(NCCO)nc(N3CCOCC3)n2)cc1 | 46.3% |
| COc1cc(/C=C2\CCC/C(=C\c3cc(CN4CCCCC4)c(O)c(OC)c3)C2=O)cc(CN2CCCCC2)c1O | 92.6% |
| Cc1ccc(Nc2nc(N)c3ccccc3n2)cc1Cl | 60.2% |
| COc1ccc(C(=O)Nc2ccc3nc(N4CCCCC4)cc(C)c3c2)cc1OC | 88.1% |
| COc1cc(C#N)cc2[nH]c(=O)oc12 | 96.7% |
| O=Cc1c(OCc2cnnn2CC(=O)Nc2ccc(Br)cc2)ccc2ccccc12 | 93.9% |

| Structure (SMILES) | growth |
| --- | --- |
| COc1cc(/C=C2\CN(C)C/C(=C\c3cc(CN4CCCC4)c(O)c(OC)c3)C2=O)cc(CN2CCCC2)c1O | 89.3% |
| NC1(N2SC(S)=C3CCCC=C32)CCCCC1 | 104% |
| O=[N+]([O-])c1cc2c(ccc3occc32)o1 | -77% (active) |
| COc1ccc(-c2nsc3c2NC(=O)CC3c2ccc3c(c2)OCCO3)cc1 (stereo not given) | 27% |
| O=C(/C=C/c1cccc(Cl)c1)OCc1ccc2cc1OCC#C/C=C\C#CCO2 | 106% |
| CC1CCCCN1CCCNC(=O)c1ccc2c(c1)sc1nc(-c3ccc(F)cc3)cn12 (stereo not given) | 99.3% |
| CC[C@]1(O)C[C@@H]2CN(CCc3c([nH]c4ccccc34)[C@@](C(=O)OC)(c3cc4c(cc3OC)N(C)[C@H]3[C@@](O)(C(=O)OC)[C@H](OC(=O)CCCBr)[C@]5(CC)C=CCN6CC[C@]43[C@@H]65)C2)C1 | -42.8% (active) |
| Nc1nc2c(ncn2[C@@H]2O[C@H](CS)[C@@H](O)[C@H]2O)c(=O)[nH]1 | 97% |
| O=c1c2cccc(F)c2sc2c(N3CCNCC3)nc3ccccc3c12 | 56.2% |
| COc1ccc(Cn2cc(Cn3cc(C=C4C(=O)NC(=O)NC4=O)c4ccccc43)nn2)cc1 | 60.7% |
| O=c1oc2ccc(-c3ccc(F)cc3F)cc2c(=O)n1-c1cccc(C(F)(F)F)c1 | -76.4% (active) |
| O=C1C(=O)c2c(ccc3ccccc23)-c2ccccc21 | -69.9% (active) |
| CCOC(=O)C1=C(C)N=c2s/c(=C\c3cc(Cl)ccc3O)c(=O)n2C1c1ccc(OC)cc1 (stereo not given) | 88.5% |
| CN1CCN(Cc2ccc(NC(=O)c3[nH]ncc3Nc3cc(OC4CCCC4)ncn3)cc2)CC1 | 14.5% |
| COc1cccc(/C=C/C(=O)c2c(C)nc3ccccc3c2/C=C/c2ccccc2)c1OC | 32.3% |
| O=C(Nc1ccc(N2CCNCC2)cc1)c1[nH]ncc1Nc1ncnc2sc3c(c12)CCC3 | -97.4% (active) |
| O=C1c2ccc3c4c(ccc(c24)C(=O)N1CCCCO)C(=O)N(CCCCO)C3=O | 78.4% |
| Cc1ccc(NCCNCC(O)CO)c2c(=O)c3ccccc3sc12 (stereo not given) | -81% (active) |
| CCCCc1ccc(NS(=O)(=O)c2cc3c4c(c2)CCN4C(=O)CC3)cc1 | 0.989% (active) |
| COc1cccc(C2=NN3C(C2)c2ccccc2OC3c2ccc(/C=C3\SC(=O)NC3=O)cc2)c1 (stereo not given) | 91.8% |
